# Only some compounds are listed: those with a hit (about 4.7% of all), similar ones and a draw of the others.
# PLK1 PBD inh – blocks phosphopeptide binding to human Plk1 polo box domain; Plk1 PBD phosphopeptide binding, fluorescence polarization; inhibition, %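 (tested at about 20 µM)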; P53350; 97,000 compounds, 0.13% hits; in the data active = inhibition above about 34%, passing the limit was not always enough
# Pyk2 oligo antag – antagonists of human Pyk2 oligomerization. AID 1347419. 99,000 compounds, 0.83% hits. Q293 cells, Pyk2 FERM NanoBiT luminescence; hits give low values. z-score (the deposit names both 25 µM and 10 µM);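 active = Z-score of -3 or lower, scaled per plate to the spread of control and sample wells; inactive = z-score above -3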;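 also: negative z-score means lost luminescence so less FERM oligomerization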
# DAT uptake mod – modulates human dopamine transporter uptake under cocaine; Q01959; LLC-PK1 hDAT cells, [14C]-dopamine uptake with cocaine IC80; actives deviate in either direction; B-score at 10 µM; 110,000 compounds, 1.3% hits;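 active = Z score or B-score, a plate-position-corrected score, falls beyond the plate's 99.7% confidence bounds, in either direction; inactive = both scores lie inside the 99.7% bounds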;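 also: scored against the spread of the other compound wells on the same plate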
# Target sequence (Q01959 whole entry, looked up): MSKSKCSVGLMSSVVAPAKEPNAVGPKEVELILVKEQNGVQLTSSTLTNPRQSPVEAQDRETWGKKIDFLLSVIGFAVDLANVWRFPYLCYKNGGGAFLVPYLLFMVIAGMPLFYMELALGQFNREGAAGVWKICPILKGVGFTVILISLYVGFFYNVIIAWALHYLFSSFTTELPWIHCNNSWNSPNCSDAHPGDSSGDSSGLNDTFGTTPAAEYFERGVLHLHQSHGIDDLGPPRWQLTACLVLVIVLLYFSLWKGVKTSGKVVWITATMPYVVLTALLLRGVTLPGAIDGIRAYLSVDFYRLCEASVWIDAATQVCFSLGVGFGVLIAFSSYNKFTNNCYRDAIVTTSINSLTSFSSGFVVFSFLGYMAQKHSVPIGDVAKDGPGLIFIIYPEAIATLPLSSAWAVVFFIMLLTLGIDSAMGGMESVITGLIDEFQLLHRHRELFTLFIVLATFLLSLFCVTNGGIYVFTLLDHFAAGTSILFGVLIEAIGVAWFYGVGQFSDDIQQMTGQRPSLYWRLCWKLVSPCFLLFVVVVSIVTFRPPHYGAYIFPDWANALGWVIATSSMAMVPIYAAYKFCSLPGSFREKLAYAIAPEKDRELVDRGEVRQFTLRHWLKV
# sdo1 growth – restores growth of sdo1-depleted yeast | AID 817 | z-score at 10 µM | S. cerevisiae sdo1-depleted JHY4D growth rescue, OD600 30 h; hits give high values; pdr5 snq2 efflux-pump mutant strain | 140,000 compounds, 0.21% hits;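 active = z-score above 3 at both the 24 hr and the 30 hr optical density reads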;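 also: z-score against mean and SD of all compound wells on the same plate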
# Cav3 T inh – inhibitors of human Cav3.2 T-type calcium channel. 100,000 compounds, 4% hits. AID 449739. Cav3.2-expressing cells, Fluo-4 calcium fluorescence FDSS; hits give low values. O95180. B-score at 10 µM;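 active = single-dose well whose peak fluorescence ratio is a statistical outlier from its plate by either plate-standardised score or position-corrected B-score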
# PLK1 kinase inh – inhibitors of human PLK1 kinase | 97,000 compounds, 0.53% hits | inhibition, % at 10 µM | recombinant PLK1 kinase, TR-FRET peptide phosphorylation | P53350;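 active = inhibition of 50% or more in the single-concentration screen; inactive = inhibition below 50%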;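 also: 0% = DMSO max control and 100% = H-89 dihydrochloride min control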
# * marks the source's active call; other numbers are inactive results; . = no result given.
SMILES,PLK1 PBD inh,Pyk2 oligo antag,DAT uptake mod,sdo1 growth,Cav3 T inh,PLK1 kinase inh
Cc1ccc(Nc2nc(Cl)nc(N(C)C#N)n2)cc1,19.6,1.29,0.121,0.07,3.96*,-8.4
COc1ccc(-n2c(Cc3cccn3C)nnc2SCC(=O)Nc2cccc(Cl)c2)cc1,9.1,.,0.786,-0.86,-12.7*,-10.9
CCOC(=O)COc1c(Cl)cc(C2NC(=S)NC(c3ccccc3)=C2C(C)=O)cc1OCC (stereo not given),.,.,.,1.28,.,.
C/C=C1\COC(C(=O)NCc2ccccc2)(C(F)(F)F)C=C1C=C1CCCCC1 (stereo not given),.,.,-1.25,.,-4.32*,.
CCCCCc1cc(=O)oc2c(C(CCN3CCCC(C)C3)c3cc(OC)c(OC)c(OC)c3)c(OC)cc(OC)c12 (stereo not given),.,.,-2.85*,.,-1.06,.
Cc1c(NC(=O)C(=O)/C=C(\O)c2ccc(Br)cc2)c(=O)n(-c2ccccc2)n1C,.,.,.,0.27,.,.
COc1c(N2CCN(C(=S)Nc3ccc(F)cc3)C(C)C2)c(F)cc2c(=O)c(C(=O)O)cn(C3CC3)c12 (stereo not given),24.1,-0.75,.,0.57,3.6*,-11.1
O=C(/C=C/c1ccccc1)N/C(=C/c1ccccc1)C(=O)N1CCOCC1,.,.,.,0.07,.,.
CC(C)Cc1nc2ccccc2n1CCc1ccccc1,.,.,.,-0.11,.,.
O=[N+]([O-])c1cc(S(=O)(=O)C(F)(F)F)ccc1Sc1nc2ccccc2[nH]1,0.8,1.46,0.0556,-2.71,-4.55*,-1.0
Cc1ccc(CSCCNC(=O)c2ccc(N(C)S(=O)(=O)c3ccccc3)cc2)cc1,-13.9,2.36,0.276,-0.96,-5.65*,-6.5
O=C(CN(C1CCCCC1)C1CCCCC1)N1CCc2ccccc2C1,6.5,-0.05,0.915,-0.62,-5.77*,-13.2
CCNC(=S)Nc1ccc(Cl)cc1Cl,.,.,.,0.16,.,.
Oc1ccc(/C=N/NC(=S)NCc2ccco2)cc1,-4.1,-0.08,-0.898,-0.72,0.35,-2.1
COc1ccc(-c2nc(CSCC(=O)NC3CCCc4ccccc43)c(C)o2)cc1 (stereo not given),-1.4,0.3,1.95,-0.55,-8.17*,-13.4
COc1ccc(CCNC(=O)CSc2cn(Cc3ccccc3)c3ccccc23)cc1OC,.,.,-0.94,-0.77,0.0137,.
CCCOc1ccc(C(C)=O)cc1CN1CCOCC1,.,.,.,0.48,.,.
O=S(=O)(Nc1nc2ccccc2nc1NCc1ccco1)c1ccc(Cl)cc1,0.0,0.65,-0.337,-1.39,-4.76*,-7.1
CCOc1ccc(S(=O)(=O)N(C)c2ccc(OCC(=O)Nc3nc(-c4cc(OC)ccc4OC)cs3)cc2)cc1,.,.,.,-1.11,.,.
C=CCOC(=O)C1=C(C)NC(C)=C(C(=O)OCC=C)C1c1cn(-c2ccccc2)nc1-c1ccco1,.,.,.,-0.38,.,.
COc1cc(C(C)=O)ccc1Oc1ncnc2c1cnn2-c1ccc(F)cc1,.,.,.,-0.22,.,.
O=C(C1CCCN(S(=O)(=O)c2ccc(Cl)cc2)C1)N(Cc1cccs1)C1CC1 (stereo not given),.,-0.59,-0.0251,-2.59,-5.59*,.
COc1ccc(N(C)C(=O)c2onc3c2CCCC3)cc1,.,.,.,1.24,.,.
O=C1OC(c2ccccc2)c2ccc3ccccc3c21 (stereo not given),.,.,.,-0.21,.,.
CCOC(=O)c1cccc(NC(=O)CS(=O)(=O)Cc2nc(-c3cccc(OC)c3)oc2C)c1,.,1.03,0.0203,0.37,-5.19*,.
SMILES,PLK1 PBD inh,Pyk2 oligo antag,DAT uptake mod,sdo1 growth,Cav3 T inh,PLK1 kinase inh
CN(c1ccccc1)S(=O)(=O)c1cccc(NC(=O)CSc2ncc(C(F)(F)F)cc2Cl)c1,.,.,.,-0.45,.,.
CCN(CC)c1ccc(NC(=O)c2ccccc2)cc1S(=O)(=O)Nc1ccccc1OC,.,.,.,-0.79,.,.
COc1ccc(CNc2nc3nc(C)cc(C)n3n2)cc1,-4.0,-0.16,0.45,-0.2,-1.21,-5.3
Cn1cc(C(=O)N2CCc3ccccc32)cn1,.,.,.,0.18,.,.
CCOc1c(CNCCNC(=O)c2nonc2N)cccc1OC,-28.5,-0.51,0.54,0.73,0.18,-4.3
Cc1ccc(C(NC(=O)NC(C)c2ccccc2)C(Cl)(Cl)Cl)cc1F (stereo not given),.,.,.,-0.09,.,.
O=C(CSC(=S)N1CCOCC1)Nc1nc(=O)c2ccccc2s1,.,.,.,1.05,.,.
COC(=O)c1ccc(COC(=O)CCc2nc(-c3ccccc3)c(-c3ccccc3)o2)cc1,-0.7,0.13,0.0259,0.29,-5.22*,-7.7
COc1ccc(NC(=S)N(CCN(C)C)C(C)c2ccco2)cc1Cl (stereo not given),.,.,.,0.25,.,.
Cn1nnnc1SCc1ccc([N+](=O)[O-])cc1,.,.,.,0.75,.,.
O=C(CS(=O)(=O)Cc1ccccc1)N1CCN(c2cccc(C(F)(F)F)c2)CC1,9.1,-0.48,-0.342,-0.45,-4.32*,2.0
Cc1ccc(-c2ccc(/C=N/c3ncn[nH]3)o2)cc1Cl,-17.7,0.52,0.037,-0.22,-6.74*,-3.3
O=C(CSc1nc(N2CCCCC2)nc(N2CCCCC2)n1)N1CCN(c2ccccc2)CC1,.,-1.87,-0.0645,-1.52,-8.79*,.
Cc1ccc(N)cc1CN1CCCC1=O,.,-0.1,-1.94*,0.25,.,.
COc1ccc(C(O)(C(=O)NNc2ccc(C)cc2)c2cccs2)cc1 (stereo not given),-2.3,-0.25,-7.86*,-0.93,-0.136,-6.3
CCN(CC)S(=O)(=O)c1ccc(Cl)c(NC(=O)COC(=O)/C=C/c2ccc(O)c(OC)c2)c1,.,.,.,-0.05,.,.
CCC1CCCCN1C(=O)CSc1nc2ccsc2c(=O)n1Cc1ccccc1 (stereo not given),1.6,-2.15,0.663,-1.24,-4.87*,-9.3
CCN(CC)S(=O)(=O)c1ccc(N2CCOCC2)c(NC(=O)C23CC4CC(CC(Cl)(C4)C2)C3)c1,.,.,.,-0.88,.,.
COc1ccc(CCNC(=O)CSc2cn(Cc3cccc(C)c3)c3ccccc23)cc1OC,.,.,0.59,-0.55,-4.32*,.
COc1cccc(/C=C/C(=O)OCC(=O)NCC2CCCO2)c1OC (stereo not given),.,.,.,0.11,.,.
O=C(c1cc(N2C(=O)C3C4CCC(C4)C3C2=O)ccc1Cl)N1CCN(c2ccccc2F)CC1 (stereo not given),.,.,.,-0.49,.,.

# Screening results (PubChem BioAssay)
